Measured values reported in PubChem BioAssay AID1159580 (chemical genetic matrix, 2015).
“And” between values parts separate entries of the source, which are not always exact repeats. Equal values may be shown once. In all, about 5,500 compounds went through this assay and about 2,000 (36%) were called active. Inconclusive results (about 18%) are left out. Rule as the data show it: active = normalized growth mostly below about 0.91 (no sharp cut-off); inconclusive = no clear call, values can overlap the other calls; inactive = mostly above about 0.92. This is one part of the list.

Test: chemical genetic growth profiling, strain panel (AID 1159580);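 also: tested at 20 µM; growth read once vehicle control cultures reached saturation at 30 °C; 1 = growth at the plate median or of vehicle wells; lower values mean less growth of the strain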
Details: S. cerevisiae deletion strains, growth OD
[1] = locus YDR150W, strain NUM1, stronger effect = lower value
[2] = locus YNL153C, strain GIM3, stronger effect = lower value
[3] = locus YPL241C, strain CIN2, stronger effect = lower value
[4] = locus YAL013W, strain DEP1, stronger effect = lower value
[5] = locus YBR229C, strain ROT2, stronger effect = lower value
[6] = locus YDL101C, strain DUN1, stronger effect = lower value
[7] = locus YEL061C, strain CIN8, stronger effect = lower value
[8] = locus YGR078C, strain PAC10, stronger effect = lower value
[9] = locus YGR229C, strain SMI1, stronger effect = lower value
[10] = locus YHR030C, strain SLT2, stronger effect = lower value
[11] = locus YHR087W, strain rtc3, stronger effect = lower value
[12] = locus YJL187C, strain SWE1, stronger effect = lower value
[13] = locus YJR043C, strain POL32, stronger effect = lower value
[14] = locus YJR075W, strain HOC1, stronger effect = lower value
[15] = locus YLR039C, strain RIC1, stronger effect = lower value
[16] = locus YLR058C, strain SHM2 (second series), stronger effect = lower value
[17] = locus YLR085C, strain ARP6, stronger effect = lower value
[18] = locus YLR262C, strain YPT6, stronger effect = lower value
[19] = locus YML094W, strain GIM5, stronger effect = lower value
[20] = locus YMR219W, strain ESC1, stronger effect = lower value
[21] = locus YMR263W, strain SAP30, stronger effect = lower value
[22] = locus YNL298W, strain CLA4 (second series), stronger effect = lower value
[23] = locus YNL322C, strain KRE1, stronger effect = lower value
[24] = locus YNR030W, strain Alg12, stronger effect = lower value
[25] = locus YPL055C, strain LGE1, stronger effect = lower value
[26] = locus YPR135W, strain CTF4, stronger effect = lower value

Measured: normalized growth

Cc1ccc([N+](=O)[O-])cc1S(=O)(=O)N(C)C
inactive: locus YAL040C, strain CLN3, stronger effect = lower value 0.984 | locus YCL061C, strain MRC1 (second series), stronger effect = lower value 1 | [1] 1.03 | locus YDR363W, strain ESC2, stronger effect = lower value 0.972 | locus YER002W, strain NOP16, stronger effect = lower value 1 | [2] 0.846 | locus YNL175C, strain NOP13, stronger effect = lower value 0.996 | locus YNL197C, strain WHI3, stronger effect = lower value 0.926 | locus YNL224C, strain SQS1, stronger effect = lower value 0.979 | locus YOR083W, strain WHI5 (second series), stronger effect = lower value 0.955 | [3] 0.998

CN1c2ccccc2C(=O)NC1c1ccc([N+](=O)[O-])s1 (centres undefined)
inactive: [4] 1 | [5] 0.988 | [6] 1.02 | [1] 1 | [7] 0.967 | [8] 1.02 | [9] 0.989 | [10] 1 | [11] 0.991 | [12] 0.996 | [13] 1.01 | [14] 1.02 | [15] 1.02 | [16] 0.995 | [17] 1.03 | [18] 1.05 | [19] 0.989 | [20] 0.995 | [21] 1 | locus YMR307W, strain GAS1, stronger effect = lower value 1.01 | [2] 1.02 | [22] 1.01 | [23] 0.995 | [24] 0.988 | [25] 0.971 | [3] 1 | [26] 1.05

O=[N+]([O-])c1ccc2c(c1)NC(c1ccc([N+](=O)[O-])s1)O2 (centres undefined)
active: [4] 0.0563 | [5] 0.0525 | locus YCL061C, strain MRC1, stronger effect = lower value 0.0508 | [6] 0.0673 | locus YDL134C, strain PPH21, stronger effect = lower value 0.0453 | [1] 0.0493 | [7] 0.049 | locus YGR052W, strain FMP48, stronger effect = lower value 0.104 | [8] 0.0481 | [9] 0.0516 | [10] 0.0641 and 0.114 | locus YHR079C, strain IRE1, stronger effect = lower value 0.11 | locus YHR082C, strain KSP1, stronger effect = lower value 0.106 | [11] 0.0539 | locus YJL095W, strain BCK1, stronger effect = lower value 0.1 | [12] 0.0478 | [13] 0.0509 | locus YJR066W, strain TOR1, stronger effect = lower value 0.1 | [14] 0.0918 | locus YKL171W, strain NNK1, stronger effect = lower value 0.387 | locus YKL203C, strain TOR2, stronger effect = lower value 0.0984 | [15] 0.0606 | [16] 0.0478 | [17] 0.0638 | locus YLR113W, strain HOG1, stronger effect = lower value 0.187 | [18] 0.0626 | [19] 0.0601 | [20] 0.0484 | [21] 0.0575 | [2] 0.0476 | locus YNL183C, strain NPR1, stronger effect = lower value 0.108 | locus YNL207W, strain RIO2, stronger effect = lower value 0.107 | [22] 0.0735 | [23] 0.0534 | [24] 0.063 | locus YOR119C, strain RIO1, stronger effect = lower value 0.0996 | locus YOR231W, strain MKK1, stronger effect = lower value 0.101 | [25] 0.0657 | [3] 0.0629 | locus YPL256C, strain CLN2, stronger effect = lower value 0.17 | [26] 0.149
